Assay outcomes as filed in PubChem.
In the library only some 2.2% were active in any assay of this set; here they are far more common.
LMP1 NFkB inh: EBV LMP1-driven NF-kappaB luciferase reporter inhibitors, primary screen, cell-based, luminescence, single point; LMP1-induced NF-kappaB luciferase reporter cells; inhibition, % at 12.5 µM; 0.69% of 350,000 active; AID 504558, 2011; in the data active means inhibition above about 41%;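 further: 0% = neutral control wells and 100% = reference inhibitor control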
MITF TRPM1 inh: inhibitors of MITF-dependent TRPM1 promoter reporter, primary screen, cell-based, SK-MEL-5, single point, luciferase; AID 488899, 2010; 0.83% of 330,000 active; SK-MEL-5 TRPM1 promoter luciferase, 24 h; inhibition, % at 12.5 µM;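 active means mean inhibition across replicates of 60% or more, whatever share of single replicates reaches that level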
PAX8 reporter: inhibitors of PAX8-driven TPO luciferase reporter, primary screen, RMG-I cells, single concentration; 1.2% of 360,000 active; SteadyGlo, 24 h; inhibition, % at 12.6 µM; AID 652154, 2013;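 active means mean replicate inhibition at least 60% with every replicate also reaching 60%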;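 further: luciferase light reporting Pax8 driven TPO promoter activity; plate controls were median of neutral control wells for no effect and mitoxantrone controls for full effect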
LGR2 inh: inhibitors of bursicon-induced LGR2 CRE-luciferase signal, primary screen, cell-based, HEK293, CRE-luciferase reporter, bursicon stimulation; inhibition, % at 9.99 µM; Drosophila bursicon receptor LGR2 (rickets); 0.35% of 380,000 active; bursicon-stimulated, 4 h;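 active means drop in luminescence signal, shown as inhibition above about 50% in the replicate tests, limit read from the data, passing the limit was not always enough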;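 further: agonist challenge used bursicon conditioned medium at about half maximal strength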
Shn3 inh set2: reduction of Shn3 3'UTR firefly luciferase signal, primary screen, Schnurri-3 inhibitor project, cell-based, Clone20 osteoblasts, set 2; Clone20 osteoblast Shn3 3'UTR firefly luciferase, 24 h; AID 588674, 2011; inhibition, % at 12.5 µM; 0.52% of 360,000 active;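 active means mean inhibition of at least 75% with every replicate also reaching 75%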;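 further: 0% = median of neutral control wells and 100% = pilot-screen positive control compound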
EWS-Fli block: EWS/Fli-driven NR0B1 reporter inhibitors, primary screen, A673 cells, NR0B1 luciferase, luminescence, MLPCN library; viability-normalised; inhibition, % at 12.6 µM; 0.67% of 350,000 active; AID 651661, 2012;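 active means mean inhibition of at least 50% after viability correction, with every replicate also passing that limit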;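 further: firefly luciferase signal divided by Alamar Blue viability fluorescence both relative to DMSO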
Active calls of the source: *; ? = inconclusive; . = no result shown.

SMILES	LMP1 NFkB inh	MITF TRPM1 inh	PAX8 reporter	LGR2 inh	Shn3 inh set2	EWS-Fli block
CN(C[C@@H]1N[C@H](CO)[C@H]1c1ccc(C2=CCCC2)cc1)C(=O)c1ccncc1	.	.	-31	-17	.	13
COc1cccc(S(=O)(=O)Nc2ccc3c(c2)[C@H]2C[C@H](CC(=O)NCc4ccccc4F)O[C@H](CO)[C@H]2O3)c1	.	.	97*	-4	.	-11
COc1cc(Nc2nc(-c3ccccc3)c3cc(C)ccc3n2)cc(OC)c1OC	-21	11	.	.	84*	.
CC(NC(=O)Cn1ncc(Cl)c(Cl)c1=O)C12CC3CC(CC(C3)C1)C2 (stereo unspecified)	-94	108*	.	.	98*	.
COCc1cc(C)nc2sc(C(=O)NN)c(-n3cccc3)c12	-8	5	61*	-10	-21	3
Cc1ccc(S(=O)(=O)N(C)C[C@@H]2Oc3ccc(NS(=O)(=O)c4cn(C)cn4)cc3CC(=O)N([C@@H](C)CO)C[C@H]2C)cc1	.	.	-17	-5	.	-8
C/C(=N\NC(=O)c1ccccc1OCc1ccc(F)cc1)c1ccccn1	16	70*	36	-36	93*	-12
Cn1c(/C=C/c2ccc(Br)cc2)c([N+](=O)[O-])c(=O)n(C)c1=O	-1	37	63*	42	6	-1
CCCC(NCC(O)COc1ccc(-c2ccccc2)cc1)c1ccccc1 (stereo unspecified)	-11	40	17	75*	32	42
Cc1cccc(N2CCN(C(=O)c3cn(C)c(=O)c4c3c3ccccc3n4C)CC2)c1C	8	6	.	6	15	0
CCn1c2ccccc2c(=O)c2ccccc21	-1	0	-13	-54	-19	-1
C[C@H]1CCCCO[C@@H](CN(C)S(=O)(=O)c2ccc(F)cc2)[C@@H](C)CN([C@@H](C)CO)C(=O)c2cc(NC(=O)Nc3cccc4ccccc34)ccc2O1	.	.	-16	20	.	-3
CCN(CC)c1ccc(C=Nc2cccc(S(=O)(=O)N3CCOCC3)c2)c(O)c1	-1	5	-5	20	-2	-8
CC(=O)N(C)C[C@H]1Oc2cc(-c3ccccc3F)ccc2S(=O)(=O)N([C@@H](C)CO)C[C@@H]1C	.	.	.	-5	.	-13
O=C(Cc1ccncc1)NCC[C@H]1CC[C@@H](NC(=O)Nc2ccc(F)cc2)[C@@H](CO)O1	.	.	5	8	.	-2
CCS(=O)(=O)N1CCC2(CC1)CN(C(=O)Nc1cccc(F)c1)[C@H](CO)c1c2c2ccc(OC)cc2n1C	.	.	.	9	.	15
CCCC(=O)N1CCN(c2ccc(NC(=O)c3ccc(Br)o3)cc2)CC1	7	-19	.	.	7	.
O=C1NC(=S)S/C1=C\C=C\c1ccc([N+](=O)[O-])o1	-48	90*	48	20	79	70*
COc1cc2c(c(OC)c1OC)-c1ccc(SC)c(=O)cc1C(NC(=O)c1ccccc1)CC2 (stereo unspecified)	-8	40	67*	-5	7	30
CC1=CSC2=NC(=O)/C(=C\c3cccn3-c3ccccc3)C(=N)N12	7	-18	9	13	10	.
C[C@@H]1CN([C@H](C)CO)C(=O)c2cc(NC(=O)Nc3ccc(F)cc3)ccc2O[C@@H]1CN(C)Cc1ccccc1	.	.	15	28	.	5
COC(=O)c1ccc(CC(=O)c2ccc(O)cc2O)o1	0	19	.	.	17	.
Fc1cccc(F)c1/C=C/c1ccc2ccccc2n1	5	8	-44	67*	1	.
COc1ccc(CN(C)C(=O)c2cccc(NC(=O)CC3SC(N4CCCCC4)=NC3=O)c2)c(OC)c1 (stereo unspecified)	?	63*	55	28	80	17
COc1cccc(S(=O)(=O)Nc2ccc3c(c2)[C@@H]2C[C@@H](CC(=O)NCc4ccccc4F)O[C@@H](CO)[C@@H]2O3)c1	.	.	68*	.	.	-13
NNC(=O)c1cc2ccccc2cc1O	51*	76*	3	34	50	.
